HCV inh – inhibitors of hepatitis C virus infection; 340,000 compounds, 3.4% hits; Potency, µM (top dose mostly 41.8 µM), without a hit: top-dose activity change, negative = inhibition, hits mostly inhibitors; Huh7.5.1 HCVcc-Cre infection, luciferase reporter, 44 h; active = well fitted inhibition curve with a large enough effect; inconclusive = small, poorly fitted or top-dose-only effect, or another doubt; inactive = no such curve, though single readings can be large or run the other way; note: potency is the fitted concentration of half-maximal effect
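Antiviral activity was scored by luciferase reporter output from cells infected with HCVcc-Cre (~0.5 moi) in presence of compound, 44 h infection period, cells seeded 1,000/well 4 h prior.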
FMDV antiviral – blocks foot and mouth disease virus; 410,000 compounds, 1.2% hits; Potency, µM (highest dose often 57.9 µM), without a hit: at the highest dose activity change, negative = inhibition, most hits filed as inhibitors; FMDV antiviral cell-based qHTS; calls by dose curve; tested in HEK293T cells; note: read-out not given here; potency is the fitted concentration of half-maximal effect; nearly all actives have a fitted effect of over 45% in size
VACV Venus inh – inhibitors of vaccinia virus (Venus reporter); 330,000 compounds, 0.46% hits; Potency, µM (doses to about 36.5 µM), for the others: at the highest dose activity change, negative = inhibition, hits mostly inhibitors; AID 720580; Vaccinia virus Venus reporter expression, fluorescence; calls by dose curve; tested in A549 cells; note: potency is the fitted concentration of half-maximal effect; nearly all actives have a fitted effect of over 30% in size
VACV mCherry inh – inhibitors of vaccinia virus infection (mCherry reporter signal) | AID 720579 | Vaccinia virus mCherry reporter infection, fluorescence | Potency, µM (top dose mostly 36.5 µM), for inactives: at the highest dose activity change, negative = inhibition, usual class: inhibitors | 310,000 compounds, 0.63% hits; calls by dose curve; tested in A549 cells; note: potency is the fitted concentration of half-maximal effect; nearly all actives have a fitted effect of over 35% in size
HCMV antiviral – inhibitors of human cytomegalovirus | HFF cells, HCMV-luciferase reporter, 72 h; stronger effect = lower value | activity change, negative = inhibition, % at 57.5 µM | 410,000 compounds, 4.5% hits; in the data active = activity change below about -60%; inconclusive = no clear call, values can overlap the other calls; inactive = above about -39%
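Luciferase read-out from HCMV-luciferase-infected HFFs (MOI 1 PFU/cell) 72 h post infection at 37C; compounds added after 16 h cell attachment; activity normalized between buffer-only basal and Salinomycin (10uM) inhibitor controls.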
Numbers without * were called inactive; i = inactive; ? = inconclusive; . = no result given; [ ] = another dose, or the depositor's remark. Only some compounds are listed: those with a hit (about 7.3% of all), similar ones and a draw of the others. % is set by controls: 0 for no effect and ±100 for the full control effect.

SMILES	HCV inh	FMDV antiviral	VACV Venus inh	VACV mCherry inh	HCMV antiviral
CN(C)c1ccc(N(C)C)c(C(O)(c2ccccc2)c2ccccc2)c1	.	.	.	.	-35
O=C(c1ccccc1)N1CC2ON=C(c3c(F)cccc3Cl)C2C1 (stereo unspecified)	.	.	.	.	-4
CC(=N)C1=C(O)CC(c2ccccc2)CC1=O (stereo unspecified)	-5%	2%	-8%	20%	-99*
Cc1cc(Nc2ccccc2O)nc(C)n1	.	12%	-4%	-2%	-1
NS(=O)(=O)c1ccc(CCNC(=S)Nc2ccc(F)cc2)cc1	-9%	-7%	-9%	-21%	-61*
Cc1cccc(-c2noc(CNC(=O)c3ccccc3Br)n2)c1	.	-8%	-4%	-2%	-18
CC(=O)c1c(C)[nH]c(C(=O)OCC(=O)Nc2cccc(S(=O)(=O)N(C)C)c2)c1C	6.3µM*	-14%	-12%	i	-61*
Cc1onc(-c2ccccc2Cl)c1C(=O)N(C)C1CCCCC1	-19%	-8%	-25%	?	-66*
O=C(CSc1nc(-c2ccccc2)c(-c2ccccc2)[nH]1)N1CCN(S(=O)(=O)c2ccccc2)CC1	?	?	.	.	-88*
CCS(=O)(=O)N1CCc2cc(C(=O)NCc3ccccc3OC)ccc21	.	29%	-5%	2%	10
N#CC(c1cccc(C(F)(F)F)c1)(c1ncc(C(F)(F)F)cc1Cl)N1CCOCC1 (stereo unspecified)	8%	-24%	.	.	-64*
O=C(OCc1ccc(F)cc1)c1cccnc1Cl	14%	-23%	-13%	0%	-60*
CC(=O)Nc1ccccc1-c1nc2ccccc2n(Cc2cccc(Br)c2)c1=O	.	-24%	-9%	-5%	5
COc1cc(Cl)c(C)cc1NC(=O)c1cc2c(Cl)nc3ccc(C)cc3c2s1	.	-18%	-10%[7.34 µM]	-4%[7.34 µM]	-1
COc1ccc(N2CCN(CCCNC(=O)c3cc4sccc4n3C)CC2)cc1	13µM*	-25%	.	.	7
CC1CCCN(CCOCCOc2ccc(Br)cc2Cl)C1 (stereo unspecified)	?	?	-23%	i	-64*
Cc1ccc(-c2nc3cnccn3c2Nc2ccc(C(C)C)cc2)o1	.	.	-7%	-9%	.
COc1ccc(C(Nc2ccccn2)c2ccc3ccc(C)nc3c2O)cc1C (stereo unspecified)	.	-25%	-8%	-13%	-11
O=C(Nc1cccc(Cl)c1)Nc1cccc(Cl)c1	-20%	-1%	?	?	?
CCCCN(CC)C(=O)CCCn1c(=O)c2cccn2c2ccccc21	.	-22%	-9%	-6%	?
COc1ccc(S(N)(=O)=O)cc1C(=O)OCC(=O)N1c2ccccc2NC(=O)C1(C)C	-4%	1%	-2%	i	-13
O=C(C[n+]1ccccc1Cl)c1ccc2c(c1)CCCC2	.	.	-10%	-9%	.
CCc1cccc(NC(=O)CSc2n[nH]c(-c3ccccc3Cl)n2)c1	.	?	-12%	-6%	?
COc1ccc(S(=O)(=O)N2CCOCC2)cc1C(=O)NCc1c(C)nn(Cc2ccccc2)c1C	?	4%	2%	-7%	-14
CC(=O)Nc1ccc(NC(=O)c2ccc3sc([C@H]4C[C@H](O)[C@@H](CO)O4)nc3c2)cc1	.	-11%	0%	i	-12
SMILES	HCV inh	FMDV antiviral	VACV Venus inh	VACV mCherry inh	HCMV antiviral
CN(C)CCCNS(=O)(=O)c1ccc(N2CCC(c3ccc(Cl)cc3)=N2)cc1	4µM*	.	.	.	-102*
Nc1ccc(-c2cc3ccccc3c(=O)o2)cc1	?	?	-9%	?	-62*
O=C(c1ccncc1)c1ccc(N2CCN(C3CC(=O)N(Cc4ccccc4)C3=O)CC2)cc1 (stereo unspecified)	?	16µM*	?	.	-63*
CCN(c1cccc(C)c1)S(=O)(=O)c1ccc2c(c1)N(C(C)=O)CCS2	11µM*	-16%	-2%	1%	-70*
CCN(CC(=O)Nc1ccc(NC(C)=O)cc1)C(=O)c1oc2c(ccc3ccccc32)c1C	-21%	-19%	-10%	-9%	-74*
COc1ccc(NC(=O)/C(C#N)=C/c2c(C)nn(-c3ccc(F)cc3)c2Cl)cc1Cl	2%	?	-7%	-11%	-21
COc1cc(CNc2ccc(O)cc2)cc(Br)c1OCc1ccccc1F	0%	?	-1%	-2%	.

Assay outcomes from PubChem.
